The record followed here is PubChem BioAssay (NCATS).

Records with an inconclusive call do not appear. The source made the active and inactive calls. Unless noted, calls follow the shape of the dose curve; as a rule, active = well fitted curve in the direction sought with a large enough effect; inconclusive = small, poorly fitted or top-dose-only effect, or another doubt; inactive = no such curve, though single readings can be large; an effect the other way counts as inactive or inconclusive.

Assay [1] concerns the target Lysosomal acid glucosylceramidase (Homo sapiens) (UniProt P04062). Nature of the assay: Glucocerebrosidase-p2 (AID 348; in the data active = potency below about 10 µM; also: potency is read from the fitted curve at half-maximal effect). As to conditions: purified GBA, blue fluorogenic substrate, 40 min. The procedure, abridged:
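Compounds titrated from 0.6 nM upwards against 0.2 nM enzyme in pH 5.9 citric acid/KH2PO4, taurocholate, tween-20; blue fluorogenic substrate 80 uM, 40 min room temperature, stopped and read Ex 365/Em 440 for AC50.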

A short description of assay [2]: AP1 Signaling Pathway (AID 357; active = well fitted curve in either direction with a large enough effect, not every such curve was filed as active;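 also: ME-180 reporter cells stimulated with EGF at its EC50 level; % is scaled to controls: 0 for no effect and ±100 for the full control effect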). The note with it: ME-180 AP-1-bla reporter, EGF-induced, beta-lactamase ratio, 5 h; at 7.69 µM (top of the series) unless noted. The procedure, abridged:
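Modulation of EGF-driven AP-1 transcription was assessed with a beta-lactamase reporter in ME-180 cells. Compound and EC50 EGF were co-incubated 5 hours at 37 °C before 2.5-hour CCF4 loading at room temperature and dual-emission reading.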

The target of assay [3] is Cytochrome P450 1A2 (Homo sapiens) (UniProt P05177). Nature of the assay: p450-cyp1a2 (AID 410; calls by dose curve; also: potency is read from the fitted curve at half-maximal effect). In outline: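 Inhibition was calculated relative to 57 uM furafylline (full inhibition). The reaction used human CYP1A2 at 20nM with Luciferin-ME at its Km, 100uM, driven by an NADPH-regenerating system for 60 min at room temperature.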
A short description of assay [4]: NFAT Signaling Pathway (AID 444; active = well fitted curve in either direction with a large enough effect, not every such curve was filed as active;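 also: carbachol stimulus at about its EC50 of 1 µM final; % is scaled to controls: 0 for no effect and ±100 for the full control effect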). As to conditions: Jurkat NFAT-bla M1, carbachol, beta-lactamase ratio, 5 h; at 7.69 µM (top of the series) unless noted. In outline: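 Read-out: CCF4 FRET ratio (460 nm/530 nm) after 1 h RT dye loading, used for %activity and AC50 from titration series. Cells: Jurkat NFAT-β-lactamase/M1 line, treated with compound plus 1 uM carbachol for 5 h, 37 °C.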

Assay [5] is described as follows: Stat Signaling Pathway (AID 446; active = well fitted curve in either direction with a large enough effect, not every such curve was filed as active;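 also: ME-180 cervical cancer cells given 40 pM IL-6 alongside compound; SIE-controlled beta-lactamase reporter measured as 460/530 nm FRET emission ratio; % is scaled to controls: 0 for no effect and ±100 for the full control effect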). The note with it: ME-180 SIE beta-lactamase reporter, IL-6 stimulated, 5 h; at 7.69 µM (top of the series) unless noted. The procedure, abridged:
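ME-180 cells carrying a SIE-driven beta-lactamase reporter are stimulated with 40 pM IL-6 for 5 h at 37C in the presence of compound. The 460/530 nm FRET substrate ratio is read after 2.5 h at RT. Data are normalised to 300 pM IL-6 and to 125 nM JAK inhibitor controls.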

The target of assay [6] is Glucocorticoid receptor (Homo sapiens) (UniProt P04150). Nature of the assay: GR-GFP Redistribution (AID 450;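 active = compounds whose dose series gives a full or clear partial fitted curve of increased nuclear translocation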; also: potency is read from the fitted curve at half-maximal effect). As to conditions: U2OS GR-GFP nuclear translocation, laser cytometry, 2 h.
The target is the same in assay [7]. Nature of the assay: GR-EFC Redistribution (AID 451; calls by dose curve; also: potency is read from the fitted curve at half-maximal effect). The note with it: CHO-K1 GR-EFC translocation, beta-gal luminescence, 2 h. In outline: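 Translocation of GR-ED fusion to nuclear EA restores b-gal, read by luminescence after 1 h room-temperature detection. Engineered CHO-K1 biosensor cells, 1,000/well, exposed 2 h at 37 C to titrations up to 46 uM final.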

Assay [8] deals with Mitogen-activated protein kinase 10 (Mus musculus) (UniProt Q61831). Nature of the assay: JNK3 AlphaScreen Assay (AID 530; active = well fitted curve in either direction with a large enough effect, not every such curve was filed as active;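 also: kinase came from lysate of stimulated human HepG2 cells; signal reports phosphorylation of biotinylated GST-cJun 1-79 at Ser73 with 10 µM ATP; % is scaled to controls: 0 for no effect and ±100 for the full control effect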). In outline: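 Room-temperature AlphaScreen kinase assay; pre-activated HepG2 lysate as JNK3 source, biotin-GST-cJun(1-79) substrate, 10 uM ATP, compound 15 min preincubation.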
On the technique in general: Bead proximity is the source of the signal in Alpha formats.

The target in assay [9] is 3',5'-cyclic-AMP phosphodiesterase 4B (Homo sapiens) (UniProt Q07343). Nature of the assay: qHTS Assay for Inhibitors of PDE-IV (AID 607; active = well fitted activation curve with a large enough effect in the main read-out, with a control signal flat, not every such curve was filed as active; also: % of control where 0% means no effect). The procedure, abridged:
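HEK293 ACTOne cells with CNG channel (1000/well), endogenous PDE4; membrane potential dye, compounds up to 22.9 uM final. Fluorescence Ex 535/Em 590; RO 20-1724 (100 uM final) as reference.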
(Quantitative high-throughput screening tests each substance at several concentrations.)

Assay [10] deals with Cytochrome P450 3A4 (Homo sapiens) (UniProt P08684). Nature of the assay: qHTS Assay for Inhibitors and Substrates of Cytochrome P450 3A4 (AID 884). Also: potency is read from the fitted curve at half-maximal effect; nearly all actives have a fitted effect of over 50% in size. The procedure, abridged:
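20 nM human CYP3A4 with 25 uM Luciferin-PPXE (at KM) in 200 mM KPO4, preincubated 10 min with compound; NADPH regeneration started a 60 min RT reaction. Luciferin detected by luminescence, normalized to 57 uM ketoconazole as full inhibition.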

Assay [11] has the same target. Nature of the assay: qHTS Assay for Activators of Cytochrome P450 3A4 (AID 885). Also: nearly all actives have a fitted effect of over 65% in size. The procedure, abridged: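 Human CYP3A4 (20 nM) with Luciferin-PPXE at 25 uM (its KM) in 200 mM KPO4; 10 min compound preincubation, then NADPH regeneration and 60 min reaction at RT. Luciferin read by luminescence; normalized to 57 uM ketoconazole full inhibition.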
Assay [12] is described as follows: qHTS Assay for Identification of Small Molecule Agonists for Hypoxia Response Element Signaling Pathway (AID 914; active = well fitted activation curve with a large enough effect in the signal ratio, with a control signal flat, not every such curve was filed as active; the % refers to the signal ratio; also: % of control where 0% means no effect). The note with it: ME-180 (cervical carcinoma) HRE-bla reporter, beta-lactamase ratio, CoCl2, 17 h; activation: stronger effect = higher value. In outline: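 HRE-bla ME-180 cells with beta-lactamase reporter under hypoxia response element, compounds with EC50 CoCl2 for 17 hours at 37 C. CCF4 substrate, 460nm/530nm emission ratio gave %Activity; AC50 from titration series.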

Assay [13] in a line: qHTS Assay for Lipid Storage Modulators (AID 1519; calls by dose curve). As to conditions: Drosophila S3 cells, BODIPY lipid droplet/cell ratio, laser cytometry, cells loaded with oleic acid; for activity change, negative = inhibition: at 57.5 µM (top of the series). In outline: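 Cells seeded at 5,000 per well were treated with compounds over a concentration series and loaded with oleic acid (400 uM, as added). Lipid droplet fluorescence (488 nm excitation, 500-530 nm channel) was read by laser-scanning cytometry and normalized to 20 uM Triacsin C.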

Assay [14] addresses Dual specificity protein kinase CLK4 (Homo sapiens) (UniProt Q9HAZ1). Nature of the assay: qHTS Assay for Inhibitors of CDC-like Kinase 4 (Kinase-Glo Assay) (AID 1770). Also: nearly all actives have a fitted effect of over 65% in size. Also: potency is read from the fitted curve at half-maximal effect. The procedure, abridged: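 Luminescent ATP-depletion read-out (Kinase-Glo) after 4.5 h room-temperature reaction of Clk4 (25 nM final) with RS peptide (100 uM) and ATP (1 uM), pH 7.5 Tris buffer with MgCl2 and DTT.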

Assay [15] shares this target. Nature of the assay: qHTS Assay for Inhibitors of CDC-like Kinase 4 (ADP-Glo Assay) (AID 1771). Also: potency is read from the fitted curve at half-maximal effect; nearly all actives have a fitted effect of over 70% in size. In outline: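 Kinase reaction: Clk4 at 25 nM, RS repeat peptide substrate at 100 uM, ATP at 1 uM, 1 hr, room temperature. Product ADP detected as luciferase signal via ADP-Glo.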
Assay [16] addresses Ubiquitin carboxyl-terminal hydrolase 1 (Homo sapiens) (UniProt O94782). Nature of the assay: Inhibitors of USP1/UAF1: Pilot qHTS (AID 504865).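 Also: rhodamine fluorescence freed from ubiquitin-rhodamine substrate followed over time; top concentration of the series differs between compounds; % is scaled to controls: 0 for no effect and ±100 for the full control effect; nearly all actives have a fitted effect of over 35% in size.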 The procedure, abridged: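 Deubiquitinase activity followed as kinetic rhodamine fluorescence release from 150 nM Ub-Rho. 1 nM USP1/UAF1 with compound, after 15 min room-temperature preincubation, in HEPES pH 7.8 buffer containing TCEP, EDTA, BSA and Tween-20.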

The nature of assay [17]: Primary qHTS for small molecule stabilizers of the endoplasmic reticulum resident proteome: Secreted ER Calcium Modulated Protein (SERCaMP) assay (AID 1508630). Also: % is scaled to controls: 0 for no effect and ±100 for the full control effect. The procedure, abridged: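 GLuc-SERCaMP-expressing SH-SY5Y cells, pretreated 16 h with compound, are challenged with thapsigargin to empty ER calcium stores; after 4 h, coelenterazine is added directly to the medium and luminescence is imaged.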

The target in assay [18] is Dual specificity protein kinase CLK4 (Homo sapiens) (UniProt Q9HAZ1). Nature of the assay: qHTS Assay for Inhibitors of CDC-like Kinase 4 (ADP-FP Assay) (AID 1795).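 Also: recombinant human CLK4 phosphorylating RS repeat peptide at 1 µM ATP; % is scaled to controls: 0 for no effect and ±100 for the full control effect; nearly all actives have a fitted effect of over 60% in size.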 In outline: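 Kinase activity was measured as ADP production using Transcreener orange tracer (4 nM) and ADP antibody (1 ug/mL) fluorescence polarization, with ADP calculated from a calibration curve. The 1 h reaction contained 6.25 nM Clk4, 1 uM ATP and 100 uM RS peptide at pH 7.5 with Mg2+.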

Where [19] appears, read: measured here: cell count channel max response.
Setting [20] is: measured here: lipid channel max response.

Dual specificity protein kinase CLK4 (Homo sapiens), sequence (Q9HAZ1 whole entry, looked up): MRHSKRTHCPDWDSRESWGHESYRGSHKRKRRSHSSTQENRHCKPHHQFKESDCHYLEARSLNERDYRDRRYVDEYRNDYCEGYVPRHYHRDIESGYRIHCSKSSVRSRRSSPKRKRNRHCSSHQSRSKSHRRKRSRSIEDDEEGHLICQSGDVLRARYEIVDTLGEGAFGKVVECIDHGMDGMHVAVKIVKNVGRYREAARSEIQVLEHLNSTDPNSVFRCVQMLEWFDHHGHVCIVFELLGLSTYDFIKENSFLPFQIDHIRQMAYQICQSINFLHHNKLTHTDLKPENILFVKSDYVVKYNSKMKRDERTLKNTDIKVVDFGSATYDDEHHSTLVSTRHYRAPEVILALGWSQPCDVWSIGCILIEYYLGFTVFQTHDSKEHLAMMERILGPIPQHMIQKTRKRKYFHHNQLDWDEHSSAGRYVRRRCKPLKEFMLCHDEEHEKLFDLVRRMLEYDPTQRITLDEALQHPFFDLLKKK
Ubiquitin carboxyl-terminal hydrolase 1 (Homo sapiens), sequence (O94782 whole entry, looked up): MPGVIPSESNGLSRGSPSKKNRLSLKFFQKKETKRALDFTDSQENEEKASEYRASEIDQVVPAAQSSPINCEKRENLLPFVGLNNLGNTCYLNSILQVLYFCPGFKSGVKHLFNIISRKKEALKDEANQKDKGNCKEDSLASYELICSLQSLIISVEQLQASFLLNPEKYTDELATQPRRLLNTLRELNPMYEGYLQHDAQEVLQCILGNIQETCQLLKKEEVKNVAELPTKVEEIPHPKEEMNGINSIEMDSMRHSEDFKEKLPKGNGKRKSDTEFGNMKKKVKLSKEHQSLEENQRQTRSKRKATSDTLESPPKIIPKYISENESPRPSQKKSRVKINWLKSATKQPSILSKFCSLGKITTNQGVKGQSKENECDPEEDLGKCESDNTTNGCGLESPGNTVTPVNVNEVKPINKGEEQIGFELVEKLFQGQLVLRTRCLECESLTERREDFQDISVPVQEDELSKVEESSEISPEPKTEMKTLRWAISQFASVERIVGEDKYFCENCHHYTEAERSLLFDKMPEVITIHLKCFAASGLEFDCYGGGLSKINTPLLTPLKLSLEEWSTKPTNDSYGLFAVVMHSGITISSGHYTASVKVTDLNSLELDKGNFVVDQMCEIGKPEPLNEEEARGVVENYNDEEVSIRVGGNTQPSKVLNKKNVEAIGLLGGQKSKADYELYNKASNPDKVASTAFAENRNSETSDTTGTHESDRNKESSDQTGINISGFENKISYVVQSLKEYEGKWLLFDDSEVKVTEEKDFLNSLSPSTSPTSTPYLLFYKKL
Cytochrome P450 3A4 (Homo sapiens), sequence (P08684 whole entry, looked up): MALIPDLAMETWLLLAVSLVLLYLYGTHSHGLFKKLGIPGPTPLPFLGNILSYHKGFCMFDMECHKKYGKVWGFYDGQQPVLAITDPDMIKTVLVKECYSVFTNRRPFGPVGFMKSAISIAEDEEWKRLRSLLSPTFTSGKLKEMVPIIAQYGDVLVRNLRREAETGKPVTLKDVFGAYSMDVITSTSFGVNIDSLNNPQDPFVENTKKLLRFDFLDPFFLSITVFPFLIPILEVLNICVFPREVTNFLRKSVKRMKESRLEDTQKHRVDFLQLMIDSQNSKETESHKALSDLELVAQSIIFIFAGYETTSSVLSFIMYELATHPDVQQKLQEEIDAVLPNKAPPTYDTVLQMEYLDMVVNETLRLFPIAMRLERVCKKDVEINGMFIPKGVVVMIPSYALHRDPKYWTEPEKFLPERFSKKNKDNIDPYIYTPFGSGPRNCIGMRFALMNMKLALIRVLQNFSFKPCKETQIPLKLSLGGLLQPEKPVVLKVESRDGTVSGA
Glucocorticoid receptor (Homo sapiens), sequence (P04150 whole entry, looked up, the tested form may be a part): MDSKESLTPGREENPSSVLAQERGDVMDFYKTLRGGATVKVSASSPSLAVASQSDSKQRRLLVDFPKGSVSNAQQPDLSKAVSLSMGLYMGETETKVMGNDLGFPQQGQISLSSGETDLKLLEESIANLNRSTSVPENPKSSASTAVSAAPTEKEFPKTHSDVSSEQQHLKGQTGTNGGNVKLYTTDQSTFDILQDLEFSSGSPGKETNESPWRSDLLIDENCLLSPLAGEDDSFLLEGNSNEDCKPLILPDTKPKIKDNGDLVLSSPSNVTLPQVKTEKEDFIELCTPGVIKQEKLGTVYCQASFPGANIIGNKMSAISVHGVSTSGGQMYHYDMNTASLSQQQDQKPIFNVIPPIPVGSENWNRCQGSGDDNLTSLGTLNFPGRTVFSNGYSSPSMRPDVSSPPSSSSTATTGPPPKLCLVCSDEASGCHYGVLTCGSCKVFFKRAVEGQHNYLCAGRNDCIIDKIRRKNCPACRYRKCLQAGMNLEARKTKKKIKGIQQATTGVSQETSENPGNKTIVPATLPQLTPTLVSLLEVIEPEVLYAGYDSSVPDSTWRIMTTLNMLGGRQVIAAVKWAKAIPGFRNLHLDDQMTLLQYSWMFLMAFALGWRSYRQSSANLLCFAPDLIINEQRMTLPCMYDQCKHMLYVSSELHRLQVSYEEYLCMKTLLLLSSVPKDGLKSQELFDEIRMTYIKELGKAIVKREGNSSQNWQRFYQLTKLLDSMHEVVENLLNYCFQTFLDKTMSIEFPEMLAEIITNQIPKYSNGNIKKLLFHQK
Lysosomal acid glucosylceramidase (Homo sapiens), sequence (P04062 whole entry, looked up): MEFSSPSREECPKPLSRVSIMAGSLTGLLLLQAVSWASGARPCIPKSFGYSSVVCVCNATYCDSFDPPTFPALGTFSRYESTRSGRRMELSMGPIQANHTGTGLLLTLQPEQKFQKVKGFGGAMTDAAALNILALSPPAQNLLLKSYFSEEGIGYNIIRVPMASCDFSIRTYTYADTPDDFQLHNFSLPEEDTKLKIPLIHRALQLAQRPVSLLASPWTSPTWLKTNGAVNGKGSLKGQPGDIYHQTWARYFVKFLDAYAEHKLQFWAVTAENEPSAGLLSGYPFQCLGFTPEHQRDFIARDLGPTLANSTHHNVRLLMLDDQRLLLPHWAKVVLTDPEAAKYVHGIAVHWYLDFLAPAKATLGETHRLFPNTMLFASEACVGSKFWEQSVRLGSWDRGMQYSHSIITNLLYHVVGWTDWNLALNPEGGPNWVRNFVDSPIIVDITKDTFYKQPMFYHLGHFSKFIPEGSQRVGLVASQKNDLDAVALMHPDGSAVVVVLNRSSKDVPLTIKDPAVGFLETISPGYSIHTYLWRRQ
3',5'-cyclic-AMP phosphodiesterase 4B (Homo sapiens), sequence (Q07343 whole entry, looked up): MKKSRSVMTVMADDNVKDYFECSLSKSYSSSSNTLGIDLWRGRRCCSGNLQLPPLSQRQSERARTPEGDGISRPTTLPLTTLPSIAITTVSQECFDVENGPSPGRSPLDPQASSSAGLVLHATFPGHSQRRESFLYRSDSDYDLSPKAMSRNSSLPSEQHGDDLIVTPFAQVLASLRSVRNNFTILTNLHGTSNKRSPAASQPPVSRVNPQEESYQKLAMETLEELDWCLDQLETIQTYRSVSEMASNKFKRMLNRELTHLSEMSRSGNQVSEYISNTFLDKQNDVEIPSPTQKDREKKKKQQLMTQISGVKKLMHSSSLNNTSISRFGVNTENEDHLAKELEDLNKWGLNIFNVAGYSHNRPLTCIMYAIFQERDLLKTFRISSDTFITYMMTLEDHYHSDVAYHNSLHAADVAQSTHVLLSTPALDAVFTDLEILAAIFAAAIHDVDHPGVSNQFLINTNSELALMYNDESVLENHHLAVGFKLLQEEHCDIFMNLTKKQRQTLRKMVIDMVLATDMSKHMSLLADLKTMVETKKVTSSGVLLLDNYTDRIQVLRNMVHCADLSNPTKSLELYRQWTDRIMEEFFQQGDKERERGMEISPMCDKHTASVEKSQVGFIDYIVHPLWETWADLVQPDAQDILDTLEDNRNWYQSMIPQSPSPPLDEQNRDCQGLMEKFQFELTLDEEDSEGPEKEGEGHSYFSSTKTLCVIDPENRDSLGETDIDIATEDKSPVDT
Cytochrome P450 1A2 (Homo sapiens), sequence (P05177 whole entry, looked up): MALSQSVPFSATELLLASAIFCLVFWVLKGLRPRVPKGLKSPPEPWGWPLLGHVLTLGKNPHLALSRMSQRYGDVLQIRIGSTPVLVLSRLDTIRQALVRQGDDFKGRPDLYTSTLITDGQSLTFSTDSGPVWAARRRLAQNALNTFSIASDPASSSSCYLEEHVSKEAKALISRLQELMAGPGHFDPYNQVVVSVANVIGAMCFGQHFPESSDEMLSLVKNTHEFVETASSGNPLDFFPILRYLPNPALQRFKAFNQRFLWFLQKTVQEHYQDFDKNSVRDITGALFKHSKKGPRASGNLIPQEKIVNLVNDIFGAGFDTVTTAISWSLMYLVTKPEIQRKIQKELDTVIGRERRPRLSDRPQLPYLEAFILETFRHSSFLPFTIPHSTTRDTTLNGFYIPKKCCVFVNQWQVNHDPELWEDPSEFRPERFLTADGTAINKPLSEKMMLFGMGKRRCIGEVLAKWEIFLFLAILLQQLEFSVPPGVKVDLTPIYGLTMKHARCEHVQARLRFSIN

Take `COc1cccc(Nc2ncc3nc(C)c(=O)n(C4CC4)c3n2)c1`: the Potency is > 11.4 µM (inactive) in assay [1]; 1.26 µM (active) in assay [3]; > 9.22 µM (inactive) in assay [6]; > 46 µM (inactive) in [7]; 6.31 µM (active) in [10]; 12.6 µM (active) in [14]. Besides, the Potency in [15] was 11.2 µM (active). The figures for the activity change, negative = inhibition in [2], in [4] and in [13] were -16.4% (inactive), 5.07% (inactive) and -5.91% (inactive), respectively. In assay [5], the activity, negative = inhibition is -13.4% (inactive). Besides, in assay [8], the call was inactive. Moreover, the Potency entry in [9], in assay [11], in assay [16] and in [17] was “inactive” each time. For the same molecule, in assay [12], the activation is -3.86% (inactive). Moreover, the max response was -1.52% in assay [13] (setting [19]) and -13.2% in assay [13] (setting [20]).
For `O=c1cnc2cncnc2n1Cc1ccccc1Cl`, the Potency in [1] is > 11.4 µM (inactive); in assay [3] it was 15.8 µM (active); in assay [6], > 9.22 µM (inactive); in [7] it was > 46 µM (inactive). The activity change, negative = inhibition is 8.55% (inactive) in [2], -28.3% (inactive) in assay [4] and -7.78% (inactive) in assay [13]. The activity, negative = inhibition in assay [5] is -5.06% (inactive). Also, the call in [8] was inactive. Further, the max response is -0.667% in [13] (setting [19]) and -10.1% in assay [13] (setting [20]). For the same molecule, the Potency result in [14], in assay [18], in [16] and in assay [17] was “inactive” each time.
Take `CNc1ncnc2ccc(-c3ccccc3CN(C)C)cc12`: the Potency in [1] was > 11.4 µM (inactive); in assay [3], 3.16 µM (active); in [6], > 46 µM (inactive); in assay [7], > 46 µM (inactive); in assay [14] it was 25.1 µM (active); in [15], 12.6 µM (active). The activity change, negative = inhibition in [2] is -22.5% (inactive); in [4], -2.46% (inactive); in [13], 4.45% (inactive). For the same molecule, the activity, negative = inhibition in [5] was -1.81% (inactive). Further, in assay [8], the outcome was inactive. In addition, the Potency result in [9], in assay [11], in assay [16] and in [17] was “inactive” each time. Moreover, the figures for the max response in [13] (setting [19]) and in assay [13] (setting [20]) were 6.85% and 10.7%, respectively.
As to `c1ccc(CNc2ncnc3ccc(-c4cccnc4)cc23)cc1`, the Potency in assay [1] is > 11.4 µM (inactive); in assay [3], 0.126 µM (active); in assay [6], > 46 µM (inactive); in assay [7] it was > 46 µM (inactive); in assay [10], 1.26 µM (active); in assay [14] it was 3.16 µM (active). Also, the Potency in assay [15] was 3.16 µM (active). Also, the activity, negative = inhibition in assay [5] was -1.78% (inactive). In addition, the outcome in assay [8] was inactive. The Potency entry in assay [11], in assay [16] and in [17] was “inactive” each time. For the same molecule, the activity change, negative = inhibition in [13] is -2.12% (inactive). Besides, the max response in assay [13] (setting [19]) stood at 14%; in assay [13] (setting [20]), 9.68%.
`CC(=O)NCCNc1nc(-c2cccnc2)nc2ccccc12`: the Potency is > 11.4 µM (inactive) in [1]; > 46 µM (inactive) in [6]; > 46 µM (inactive) in assay [7]; 25.1 µM (active) in assay [14]; 14.1 µM (active) in assay [15]. For the same molecule, the activity change, negative = inhibition is 5.7% (inactive) in [2], 0.668% (inactive) in [4] and 5.64% (inactive) in assay [13]. Moreover, in assay [5], the activity, negative = inhibition was 1.25% (inactive). In [8], the molecule was classed as inactive. Besides, the Potency entry in assay [9], in assay [16] and in [17] was “inactive” each time. The max response was found to be 21.4% in [13] (setting [19]) and 27.2% in [13] (setting [20]).
For the molecule `CN(C)c1ccc(-c2ccc3ncnc(-n4ccnc4)c3c2)cc1`, the Potency in assay [1] was > 11.4 µM (inactive); in [3] it was 0.316 µM (active); in [6], > 46 µM (inactive); in assay [7] it was > 46 µM (inactive); in [14], 3.16 µM (active); in assay [15], 4.47 µM (active). Moreover, the activity, negative = inhibition in assay [5] was -10% (inactive). Besides, the result in [8] was inactive. Also, the Potency result in assay [9], in assay [11], in assay [16] and in assay [17] was “inactive” each time. For the same molecule, the activity change, negative = inhibition in assay [13] is 7.19% (inactive). Besides, the max response in assay [13] (setting [19]) was 4.81%; in assay [13] (setting [20]) it was 9.84%.
